The source of these data is PubChem BioAssay (EPA / NIEHS).

Experiment [1] in a line: ATG_E_Box_CIS: Attagene CIS-FACTORIAL HepG2 Assay for human Enhancer Box (E-box) (AID 2282936). Conditions: HepG2 E-box cis-reporter transcription, actives raise or lower the signal. Summed up: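 DMSO served as negative control and baseline for bidirectional fitting. Human hepatoma HepG2 cells, transiently transfected with cis-reporter constructs, were dosed 24 h; reporter mRNA read by RT-PCR and capillary electrophoresis.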

Experiment [2] is described as follows: ATG_M_61_CIS: Attagene CIS-FACTORIAL HepG2 Assay for M61 Transcription Factor (Internal Marker) (AID 2282937). Conditions: HepG2 Attagene CIS-FACTORIAL M61 internal marker reporter; actives raise or lower the signal. Summed up: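 Readout is reporter mRNA by RT-PCR, fluorescent primer extension and capillary electrophoresis, with gain or loss fitted relative to DMSO. Transfected HepG2 cells carrying endogenous-TF-driven cis reporters were exposed to chemicals for 24 hours.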

A short description of experiment [3]: ATG_EGR_CIS: Attagene CIS-FACTORIAL HepG2 Assay for human Early Growth Response 1 (EGR1) (AID 2282938). Conditions: HepG2 Attagene CIS-FACTORIAL EGR reporter mRNA; actives raise or lower the signal. The method in brief:
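After 24 h compound exposure, RNA from reporter-transfected HepG2 cells was reverse-transcribed, PCR-amplified, fluorescently labelled and resolved by capillary electrophoresis. EGR1 reporter transcript changes, up or down, were fitted against DMSO, reflecting endogenous transcription-factor activity.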

Experiment [4] can be described thus: ATG_M_19_CIS: Attagene CIS-FACTORIAL HepG2 Assay for M19 Transcription Factor (Internal Marker) (AID 2282939). Conditions: HepG2 Attagene CIS-FACTORIAL M19 internal marker reporter; actives raise or lower the signal. Summed up: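 In this multiplexed cell assay, transiently transfected HepG2 reporter units report endogenous transcription-factor activity; after 24 hours of treatment, labelled reporter cDNA fragments are quantified by capillary electrophoresis and fitted bidirectionally against DMSO.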

Experiment [5] is described as follows: ATG_Ets_CIS: Attagene CIS-FACTORIAL HepG2 Assay for human Erythroblast Transformation Specific (ETS) (AID 2282941). The conditions noted are these: HepG2 ETS cis-reporter transcription, actives raise or lower the signal. Summed up: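 Human HepG2 hepatoma cells were transiently transfected with promoter-driven reporter constructs and treated for 24 hours. Reporter transcripts were quantified by RT-PCR with fluorescent primer extension; bidirectional curve fitting used DMSO as reference.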

Experiment [6] deals with Hepatocyte nuclear factor 3-beta (Homo sapiens) (UniProt Q9Y261). The experiment can be described thus: ATG_FoxA2_CIS: Attagene CIS-FACTORIAL HepG2 Assay for human Forkhead box A2 (FOXA2) (AID 2282942). The conditions noted are these: HepG2 cis-reporter transcription factor activity, 24 h; actives raise or lower the signal. The method in brief:
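Endogenous transcription factor activity is captured via cis-element-driven reporter transcripts in transfected HepG2. Total RNA taken at 24 h post-dosing; labelled RT-PCR products resolved by capillary electrophoresis. Gain or loss fitted versus DMSO.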

The nature of experiment [7]: ATG_FoxO_CIS: Attagene CIS-FACTORIAL HepG2 Assay for human Forkhead box O (FoxO) (AID 2282943). Conditions: HepG2 Attagene cis-reporter, FoxO element, mRNA; actives raise or lower the signal. The method in brief:
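Human hepatoma HepG2 cells carry transiently introduced reporter transcription units controlled by cis promoter elements. Chemical treatment lasted 24 h, and mRNA signal was compared with DMSO.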

Experiment [8] can be described thus: ATG_GATA_CIS: Attagene CIS-FACTORIAL HepG2 Assay for human GATA Binding Protein (AID 2282944). The conditions noted are these: HepG2 GATA cis-element reporter, Attagene multiplex mRNA; actives raise or lower the signal. Summed up: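 Measures endogenous transcription factor-driven reporter mRNA in HepG2 cells transiently carrying cis-regulated constructs. 24 h dosing; RNA via oligo(dT) reverse transcription, PCR, HpaI digestion, capillary electrophoresis; fitted relative to DMSO.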

Experiment [9] can be described thus: ATG_GLI_CIS: Attagene CIS-FACTORIAL HepG2 Assay for human Zinc Finger Protein GLI1 (AID 2282945). The conditions noted are these: HepG2, Attagene cis-factorial reporter mRNA, GLI element; actives raise or lower the signal. The method in brief: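 Bidirectional curve fits relative to DMSO, using reporter mRNA levels from RT-PCR plus capillary electrophoresis. Cells were HepG2 transiently carrying cis-regulated reporter constructs, harvested 24 h after dosing.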

Active and inactive are the calls of the source. How the source made its calls: active means hit-call score of the fitted dose curve at least 0.9, where 1 is the maximum; inactive means score below 0.9.

Sequence of Hepatocyte nuclear factor 3-beta (Homo sapiens) (Q9Y261 whole entry, looked up): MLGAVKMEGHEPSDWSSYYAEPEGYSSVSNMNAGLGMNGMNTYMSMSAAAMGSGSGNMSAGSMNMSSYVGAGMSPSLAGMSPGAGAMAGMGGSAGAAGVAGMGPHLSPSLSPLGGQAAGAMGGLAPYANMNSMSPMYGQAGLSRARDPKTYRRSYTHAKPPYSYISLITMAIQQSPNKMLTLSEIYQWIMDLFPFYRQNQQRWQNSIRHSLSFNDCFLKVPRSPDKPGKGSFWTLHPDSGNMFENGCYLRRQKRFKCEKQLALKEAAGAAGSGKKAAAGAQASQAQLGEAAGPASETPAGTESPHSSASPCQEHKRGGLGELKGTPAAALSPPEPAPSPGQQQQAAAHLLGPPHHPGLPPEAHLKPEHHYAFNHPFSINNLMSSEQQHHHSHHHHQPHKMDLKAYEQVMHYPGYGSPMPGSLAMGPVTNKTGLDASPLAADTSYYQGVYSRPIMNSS

As for `COc1ccc(N=Nc2cc(C)c(N=Nc3ccc(S(=O)(=O)O)cc3)cc2OC)cc1`, the AC50 is 100 µM (active) in [1], 166 µM (active) in [5] and 100 µM (active) in experiment [8]. In addition, the outcome in experiment [2], in experiment [3], in experiment [4], in experiment [6], in experiment [7] and in experiment [9] was inactive.

As to `CC/C=C\CCOC(=O)CC`, the result in experiment [1], in experiment [2], in experiment [3], in experiment [4], in experiment [5] and in experiment [6] was inactive. For the same compound, the outcome in [7], in [8] and in experiment [9] was inactive.

As for `Cc1c(C2(c3cc(Br)c(O)c(Br)c3C)OS(=O)(=O)c3ccccc32)cc(Br)c(O)c1Br`, the result in [1], in experiment [2], in experiment [3], in experiment [4], in experiment [5] and in experiment [6] was inactive. Besides, the outcome in experiment [7], in experiment [8] and in [9] was inactive.

Regarding `CCOC(=O)COC(=O)c1cc(Oc2ccc(C(F)(F)F)cc2Cl)ccc1[N+](=O)[O-]`, the outcome in experiment [1], in experiment [2], in [3], in [4], in [5] and in experiment [6] was inactive. The compound was classed as inactive in [7], in [8] and in experiment [9].

With `COC(=O)Nc1ccc(Cl)c(Cl)c1`, the outcome in [1], in experiment [2], in [3], in experiment [4], in experiment [5] and in experiment [6] was inactive. Also, the result in [7], in [8] and in experiment [9] was inactive.

`Nc1ccc(N)c2c1C(=O)c1ccccc1C2=O`: the result in experiment [1], in [2], in experiment [3], in experiment [4], in experiment [5] and in experiment [6] was inactive. Also, the outcome in experiment [7], in [8] and in experiment [9] was inactive.

Turning to `CS(=O)(=O)c1ccc(C2=C(c3ccccc3)C(=O)OC2)cc1`, the result in experiment [1], in experiment [2], in experiment [3], in experiment [4], in [5] and in [6] was inactive. Also, the call in [7], in experiment [8] and in experiment [9] was inactive.

In the case of `C=CC(=O)OCCCC`, the outcome in experiment [1], in [2], in experiment [3], in [4], in experiment [5] and in experiment [6] was inactive. Besides, the outcome in experiment [7], in experiment [8] and in experiment [9] was inactive.

For `C[C@H]1C[C@@H](O)CC(C)(C)C1`, the outcome in experiment [1], in [2], in [3], in experiment [4], in [5] and in experiment [6] was inactive. In addition, the compound was classed as inactive in [7], in [8] and in [9].

As to `O=CCc1ccccc1`, the outcome in [1], in experiment [2], in experiment [3], in [4], in [5] and in experiment [6] was inactive. Moreover, the compound was called inactive in experiment [7], in experiment [8] and in experiment [9].

On to `Nc1ccccc1[N+](=O)[O-]`, for which the result in experiment [1], in [2], in [3], in [4], in experiment [5] and in experiment [6] was inactive. Moreover, the outcome in experiment [7], in experiment [8] and in [9] was inactive.

With `CCN(CCC#N)c1ccc(N=Nc2ccc([N+](=O)[O-])cc2)cc1`, the outcome in [1], in experiment [2], in [3], in experiment [4], in experiment [5] and in [6] was inactive. Also, the result in [7], in experiment [8] and in [9] was inactive.

As to `CCOC(=O)C1OC1c1ccccc1` (stereo not drawn), in [1], the AC50 is 57 µM (active). Moreover, the compound was called inactive in experiment [2], in experiment [3], in experiment [4], in [5], in experiment [6] and in experiment [7]. Also, the result in [8] and in experiment [9] was inactive.

Take `C=C(C)[C@@H]1CC=C(C)C(=O)C1`: the outcome in experiment [1], in experiment [2], in experiment [3], in experiment [4], in experiment [5] and in experiment [6] was inactive. In addition, the compound was classed as inactive in experiment [7], in [8] and in [9].

For the compound `COS(=O)(=O)O`, the outcome in [1], in experiment [2], in [3], in experiment [4], in experiment [5] and in experiment [6] was inactive. In addition, the outcome in [7], in experiment [8] and in experiment [9] was inactive.

For `CCC1CCCCC1`, the result in experiment [1], in experiment [2], in experiment [3], in [4], in experiment [5] and in experiment [6] was inactive. The compound was classed as inactive in experiment [7], in experiment [8] and in experiment [9].

Consider `C=Cc1ccc(C(C)(C)C)cc1`, for which the result in [1], in experiment [2], in experiment [3], in [4], in experiment [5] and in [6] was inactive. Further, the compound was called inactive in experiment [7], in [8] and in [9].

In the case of `CC=CC=CCOC(=O)C(C)C`, the outcome in [1], in experiment [2], in experiment [3], in experiment [4], in [5] and in experiment [6] was inactive. The compound was classed as inactive in experiment [7], in experiment [8] and in experiment [9].

Take `Cc1cc(=O)oc2cc(N(C)C)ccc12`: the outcome in experiment [1], in experiment [2], in experiment [3], in experiment [4], in experiment [5] and in experiment [6] was inactive. Moreover, the compound was called inactive in experiment [7], in [8] and in [9].

For the compound `CC(C)CC(C)CC(O)CC(C)C` (stereo not drawn), the outcome in experiment [1], in [2], in experiment [3], in experiment [4], in experiment [5] and in [6] was inactive. In addition, the outcome in experiment [7], in experiment [8] and in experiment [9] was inactive.

Regarding `CC(C)(N=C=O)c1cccc(C(C)(C)N=C=O)c1`, the result in [1], in experiment [2], in experiment [3], in experiment [4], in experiment [5] and in experiment [6] was inactive. The call in experiment [7], in [8] and in [9] was inactive.

Take `CCOc1ccc(NC(=O)CC(C)=O)cc1`: the result in experiment [1], in experiment [2], in experiment [3], in experiment [4], in experiment [5] and in experiment [6] was inactive. Moreover, the result in [7], in experiment [8] and in experiment [9] was inactive.

As to `CN1CCOCC1`, the outcome in experiment [1], in [2], in [3], in [4], in experiment [5] and in [6] was inactive. Besides, the compound was classed as inactive in experiment [7], in [8] and in experiment [9].

On to `C[C@H](CCC(=O)NCC(=O)O)[C@H]1CC[C@H]2[C@@H]3[C@H](O)C[C@@H]4C[C@H](O)CC[C@]4(C)[C@H]3C[C@H](O)[C@]12C`, for which the outcome in experiment [1], in [2], in experiment [3], in experiment [4], in experiment [5] and in experiment [6] was inactive. For the same compound, the call in experiment [7], in [8] and in experiment [9] was inactive.

Consider `C=C1C[C@]23C[C@@]1(O)CC[C@H]2[C@@]12C=C[C@H](O)[C@@](C)(C(=O)O1)[C@H]2[C@@H]3C(=O)O`, for which the result in experiment [1], in experiment [2], in [3], in experiment [4], in experiment [5] and in experiment [6] was inactive. Further, the result in experiment [7], in experiment [8] and in experiment [9] was inactive.

Take `CC(=O)CC(=O)Nc1ccccc1`: the outcome in experiment [1], in [2], in [3], in experiment [4], in experiment [5] and in [6] was inactive. For the same compound, the compound was called inactive in experiment [7], in [8] and in experiment [9].

As for `COc1cc(Cl)c(OC)cc1N`, the result in experiment [1], in experiment [2], in experiment [3], in experiment [4], in experiment [5] and in experiment [6] was inactive. Also, the compound was called inactive in experiment [7], in experiment [8] and in experiment [9].

Usually AC50 stands for the concentration at which the activity in the assay is half-maximal.
